# PfG6PD inh: PfG6PD (Plasmodium falciparum) enzyme inhibition; PfGluPho enzyme, NADPH resazurin-diaphorase fluorescence; inhibition, % at 20 µM; 0.78% of 350,000 active; AID 504690;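 active means inhibition reaching at least a set limit at 20 µM in the primary screen, cut at about 59% in these data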;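 further: 0% = DMSO wells with substrate and 100% = DMSO wells lacking glucose-6-phosphate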
# UHRF1 binding: UHRF1 methyl-DNA binding inhibition; UHRF1 binding to methylated oligo, TR-FRET; inhibition, % at 4.4 µM; 0.75% of 370,000 active; AID 687016; Q96T88;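 further: UHRF1 SRA domain binding a hemimethylated CpG hairpin DNA probe; 0% = median of test compound wells and 100% = reference inhibitor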
# PRMT1 FP inh: inhibitors of human PRMT1. Q99873. recombinant PRMT1, activity-based probe fluorescence polarization. inhibition, % at 2.79 µM. 1.3% of 370,000 active. AID 652257;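 active means inhibition above about 21% made by adding two undisclosed values, limit read from the data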
# MBD2 inh: MBD2-methylated oligo binding inhibition | TR-FRET, MBD2 binding to methylated oligonucleotide | Q9UBB5 | AID 686964 | 0.31% of 370,000 active | inhibition, % at 4.4 µM; in the data active means inhibition above about 13%
# PfM18AAP inh-1: blocks P. falciparum M18 aspartyl aminopeptidase; inhibition, % at 7.35 µM; 1.2% of 290,000 active; AID 1822; recombinant PfM18AAP, H-Glu-NHMec fluorogenic cleavage;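 active means inhibition above the campaign mean inhibition over all tested compounds plus 3 SD, cut at about 28% in these data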;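 further: 0% = plate median of test compound wells and 100% = 2 mM ZnCl2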
# PfM18AAP inh-2: confirmation of Plasmodium falciparum M18 aspartyl aminopeptidase inhibitors. shares compounds with PfM18AAP inh-1. recombinant PfM18AAP, H-Glu-NHMec fluorogenic cleavage. inhibition, % at 7.35 µM. 28% of 2,400 active;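 active means mean inhibition over replicate wells above the hit cutoff set for the earlier primary screen, cut at about 29% in these data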;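 further: 0% = median of test compound wells and 100% = 2 mM ZnCl2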
# CTSL1 counter: Cathepsin L (human) inhibition, confirmation | 2,400 tested, under 10 active | shares compounds with PfM18AAP inh-1 | inhibition, % at 5.96 µM | purified cathepsin L1, Z-Leu-Arg-MCA fluorescence;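 active means average inhibition across replicates above the hit cutoff set in the earlier primary screen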;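 further: 0% = median of test compound wells and 100% = Z-Phe-Ala-diazomethylketone 1 µM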
# Target sequence (P07711 whole entry, looked up): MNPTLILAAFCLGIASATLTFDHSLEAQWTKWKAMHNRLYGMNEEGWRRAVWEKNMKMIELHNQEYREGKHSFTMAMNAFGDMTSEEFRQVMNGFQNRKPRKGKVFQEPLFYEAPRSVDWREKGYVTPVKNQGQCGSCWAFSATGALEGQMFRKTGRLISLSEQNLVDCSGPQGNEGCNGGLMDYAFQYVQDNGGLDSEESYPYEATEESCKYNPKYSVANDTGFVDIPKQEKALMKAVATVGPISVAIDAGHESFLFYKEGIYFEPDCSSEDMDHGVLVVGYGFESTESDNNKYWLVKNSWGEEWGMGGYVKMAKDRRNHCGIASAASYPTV
# PfGluPho conf: confirmation of Plasmodium falciparum G6PD inhibitors; shares compounds with PfG6PD inh; recombinant PfGluPho, NADPH-diaphorase-resazurin fluorescence; inhibition, % at 20 µM; 34% of 2,400 active; AID 504753;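 active means inhibition of at least 50% at 20 µM in any single replicate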;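 further: 0% = DMSO with substrate and 100% = DMSO lacking glucose-6-phosphate substrate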
# Diaph ctr 10uM: inhibits diaphorase or oxidizes, flagging false PfG6PD hits. 39% of 820 active. AID 504862. shares compounds with PfG6PD inh. diaphorase-coupled resazurin reduction, fluorescence, NADPH 10 uM. inhibition, % at 20 µM;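 active means average inhibition reaching 50% or more with the compound at 20 µM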;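 further: resorufin red fluorescence formed as diaphorase reduces resazurin using NADPH; 0% = DMSO with enzyme and 100% = DMSO without enzyme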
# Diaphorase 30uM: counter-screen for P. falciparum G6PD inhibitors: diaphorase inhibitors, oxidizers; inhibition, % at 20 µM; 29% of 820 active; Diaphorase/resazurin coupled assay, resorufin fluorescence, 30 uM NADPH; AID 504863; shares compounds with PfG6PD inh;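 active means inhibition averaging 50% or more, tested at 20 µM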;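 further: 0% = DMSO with enzyme and 100% = DMSO wells lacking diaphorase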
# UHRF1 ctr MBD2: UHRF1 methyl-oligo binding inhibition as MBD2 counter-screen | shares compounds with MBD2 inh | inhibition, % at 4.4 µM | 25% of 1,000 active | UHRF1 binding to methylated oligonucleotide, TR-FRET | AID 720530;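 further: UHRF1 SRA domain binding a labeled hemimethylated CpG hairpin DNA; 0% = vehicle only and 100% = reference inhibitor with vehicle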
# MBD2 DBD conf: MBD2-DBD methyl-DNA binding inhibition, TR-FRET confirmation. shares compounds with MBD2 inh. TR-FRET MBD2-DBD binding to methylated oligonucleotide. inhibition, % at 4.4 µM. 26% of 1,000 active. AID 720531; in the data active means inhibition above about 14%
# Numbers without * were called inactive; · = no result shown. The list is not random: actives were taken first. Their share in the collection is about 3.3%. Unless noted, no stated cut-off is given here; in the data, active means inhibition above about 21%; inactive means the rest.
SMILES,PfG6PD inh,UHRF1 binding,PRMT1 FP inh,MBD2 inh,PfM18AAP inh-1,PfGluPho conf,others
CCN(CC)C(=O)C1CCC(CNS(=O)(=O)c2cccc3cccnc23)CC1 (stereo not drawn),2,-2,-5,-3,5,·,
NN1C(=O)/C(=C\c2ccco2)SC1=S,11,63*,43*,17*,34*,·,PfM18AAP inh-2=-20;CTSL1 counter=-1;UHRF1 ctr MBD2=3;MBD2 DBD conf=0
Cc1nc2ccccc2c(=O)n1/N=C/c1ccc(O)c(O)c1O,92*,37*,16,27*,47*,101*,PfM18AAP inh-2=6;CTSL1 counter=5;Diaph ctr 10uM=97*;Diaphorase 30uM=96*;UHRF1 ctr MBD2=3;MBD2 DBD conf=0
O=C(N/C(=C/c1ccco1)C(=O)N1CCCCCC1)c1ccccc1,-7,-4,5,1,17,·,
COc1ccc2c(c1)C(c1ccccc1)NC(=O)C2 (stereo not drawn),-6,-3,0,-3,·,·,
Cc1ccc(/C=N/NC(=O)CSc2nc3ccccc3n2C)s1,117*,-1,1,-1,3,87*,Diaph ctr 10uM=93*;Diaphorase 30uM=79*
CCN(CC)C(=S)SCC(=O)c1ccccc1,-5,0,-1,-5,0,·,
COc1ccc(CCN2CC(C(=O)NCc3ccon3)CCC2=O)cc1 (stereo not drawn),-19,-1,1,1,·,·,
CC(=O)c1ccc(NC(=O)Nc2ccc(S(=O)(=O)N3CCCC3)cc2)cc1,2,-1,-2,-2,2,·,
COc1ccc(CN(C)C(=O)CNC(=O)c2sc3ccccc3c2Cl)c(OC)c1,16,-1,2,-3,·,·,
CCOC(=O)c1cnc(-c2cccc(OC)c2)[nH]c1=O,96*,8,4,4,8,78*,Diaph ctr 10uM=75*;Diaphorase 30uM=56*
Cc1cc(N/N=C/c2c[nH]c3ccccc23)c2ccccc2n1,9,-1,-1,-3,3,·,
CN(c1ccc(C(=O)Nc2cccc(O)c2)cc1)S(=O)(=O)c1ccccc1,59*,1,3,-2,-2,-2,
O=C(O)c1ccc2c(c1)C(=O)/C(=C\c1ccco1)C2=O,18,88*,34*,28*,42*,·,PfM18AAP inh-2=40*;CTSL1 counter=-6;UHRF1 ctr MBD2=38*;MBD2 DBD conf=0
CC1(C)OC(C)(C)/C(=C/Nc2ccc(O)cc2)C1=O,27,6,18,4,43*,·,PfM18AAP inh-2=-51;CTSL1 counter=4
O=[N+]([O-])c1ccc2c(c1N1CCCCC1)=NC1(CCCCC1)[N+]=2[O-],23,-6,2,-13,0,·,
CCCCCCSc1ccc(-c2nc3ccc(Cl)cn3c2NCCCC)cc1OC,23,-1,3,4,·,·,
O=C(CCC(=O)OCC(=O)c1ccc([N+](=O)[O-])cc1)Nc1ccccc1Cl,68*,·,·,·,40*,54*,PfM18AAP inh-2=-6;CTSL1 counter=-21;Diaph ctr 10uM=2;Diaphorase 30uM=-3
CCN(CC)C(=O)CC[C@H]1CC[C@]2(CCCN(S(=O)(=O)C3CCCCC3)C2)O1,·,2,-3,-1,·,·,
COC(=O)NC(=S)Nc1ccc(Oc2ccc(Cl)cc2Cl)c(Cl)c1,82*,-1,-2,-6,-3,12,
COc1cc(/C=N/N2CCN(Cc3ccc(C)cc3)CC2)cc(OC)c1O,79*,3,-2,-6,47*,16,PfM18AAP inh-2=4;CTSL1 counter=1
Cc1cccc(N/N=C/c2ccc(O)c(O)c2O)c1,84*,7,33*,7,36*,44,PfM18AAP inh-2=17;CTSL1 counter=2
